A short description of assay [1]: ATG_TAL_CIS: Attagene CIS-FACTORIAL HepG2 Assay for human TAL Basal Promoter (AID 2282966).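 Also: background control endpoint measuring basal TAL promoter reporter mRNA not a specific factor.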 The conditions noted are these: HepG2 Attagene cis-factorial TAL promoter reporter; actives raise or lower the signal. The method in brief: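 Readout: reporter mRNA, fluorescence by CE. System: HepG2, transient multi-reporter transfection, endogenous TF activity. Exposure: 24 h. Analysis: bidirectional, DMSO-normalized; background control.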

A short description of assay [2]: ATG_TGFb_CIS: Attagene CIS-FACTORIAL HepG2 Assay for human Transforming Growth Factor (TGF) (AID 2282967). The note with it: HepG2 Attagene CIS TGFb reporter, mRNA transcription; actives raise or lower the signal. A digest of the protocol:
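HepG2 cells transiently transfected with cis-promoter-driven multiplexed reporter units; 24 h compound exposure. Reporter mRNA measured by RT-PCR, 6-FAM labeling, HpaI digestion and capillary electrophoresis; bidirectional fit versus DMSO baseline.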

Assay [3] is described as follows: ATG_VDRE_CIS: Attagene CIS-FACTORIAL HepG2 Assay for human Vitamin D Receptor Element (VDRE) (AID 2282968). The conditions noted are these: HepG2 VDRE cis-reporter transcription, actives raise or lower the signal. The method in brief:
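RT-PCR/CE readout of reporter mRNA; HepG2, transient transfection, 24 h dosing; DMSO baseline; bidirectional analysis.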

Assay [4] deals with X-box-binding protein 1 (Homo sapiens) (UniProt P17861). Nature of the assay: ATG_Xbp1_CIS: Attagene CIS-FACTORIAL HepG2 Assay for human X-box Binding Protein 1 (XBP1) (AID 2282972). The note with it: HepG2 XBP1 cis-element reporter, Attagene multiplex; actives raise or lower the signal. A digest of the protocol: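 After a 24-hour chemical exposure of HepG2 cells carrying cis-regulated reporters, reporter mRNA levels are assessed. Quantification uses RT-PCR, 6-FAM labelling and capillary electrophoresis. Gain- or loss-of-signal is fitted against DMSO.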
X-box-binding protein 1 (Homo sapiens), sequence (P17861 whole entry, looked up): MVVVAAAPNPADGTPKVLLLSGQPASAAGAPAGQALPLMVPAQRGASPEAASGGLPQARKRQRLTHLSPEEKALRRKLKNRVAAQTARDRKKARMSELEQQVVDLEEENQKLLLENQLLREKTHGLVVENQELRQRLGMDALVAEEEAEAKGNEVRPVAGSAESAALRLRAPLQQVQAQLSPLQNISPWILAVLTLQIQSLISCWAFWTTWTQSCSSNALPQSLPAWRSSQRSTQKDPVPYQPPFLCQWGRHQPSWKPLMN

Assay [5] in a line: ATG_M_19_TRANS: Attagene TRANS-FACTORIAL HepG2 Assay for M19 Transcription Factor (Internal Marker) (AID 2282974; active = hit-call score of the fitted dose curve at least 0.9, where 1 is the maximum). The conditions noted are these: HepG2 Attagene TRANS-FACTORIAL M19 internal marker reporter. A digest of the protocol:
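Gain-of-signal in reporter mRNA, relative to DMSO, was scored from capillary electrophoresis fluorescence. HepG2 cells carried transiently transfected multiple reporter transcription units and were incubated with test chemicals for 24 h.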

The nature of assay [6]: ATG_GAL4_TRANS: Attagene TRANS-FACTORIAL HepG2 Assay for GAL4 (Internal Marker) (AID 2282976; active = hit-call score of the fitted dose curve at least 0.9, where 1 is the maximum). The conditions noted are these: HepG2 Attagene TRANS GAL4 internal marker reporter. The method in brief: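 Fluorescence from capillary electrophoresis of labelled RT-PCR products quantifies reporter mRNA induction after 24 h dosing of HepG2 cells carrying transfected GAL4-UAS reporter transcription units. Vehicle DMSO serves as baseline.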

Assay [7] has as its target Glucocorticoid receptor (Homo sapiens) (UniProt P04150). Nature of the assay: ATG_GR_TRANS: Attagene TRANS-FACTORIAL HepG2 Assay for human Glucocorticoid Receptor (GR) (AID 2282978; active = hit-call score of the fitted dose curve at least 0.9, where 1 is the maximum;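 also: activators score as hits since higher reporter transcript over DMSO is fitted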). The conditions noted are these: HepG2 Attagene TRANS GR reporter, mRNA transcription. The method in brief: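 HepG2 transient transfection, multiple reporter units, GAL4-UAS under NR-GAL4 chimera control. 24 h treatment. Reporter mRNA by RT-PCR/CE fluorescence, DMSO as negative control.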

The target in assay [8] is Oxysterols receptor LXR-alpha (Homo sapiens) (UniProt Q13133). Nature of the assay: ATG_LXRa_TRANS: Attagene TRANS-FACTORIAL HepG2 Assay for human Liver X Receptor alpha (LXRa) (AID 2282980; active = hit-call score of the fitted dose curve at least 0.9, where 1 is the maximum). The conditions noted are these: HepG2 Attagene TRANS reporter, LXRa transactivation. The method in brief: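 Transient HepG2 transfectants, 24 h dosing, RT-PCR/CE mRNA reporter quantitation; gain-of-signal vs DMSO.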
Oxysterols receptor LXR-alpha (Homo sapiens), sequence (Q13133 whole entry, looked up): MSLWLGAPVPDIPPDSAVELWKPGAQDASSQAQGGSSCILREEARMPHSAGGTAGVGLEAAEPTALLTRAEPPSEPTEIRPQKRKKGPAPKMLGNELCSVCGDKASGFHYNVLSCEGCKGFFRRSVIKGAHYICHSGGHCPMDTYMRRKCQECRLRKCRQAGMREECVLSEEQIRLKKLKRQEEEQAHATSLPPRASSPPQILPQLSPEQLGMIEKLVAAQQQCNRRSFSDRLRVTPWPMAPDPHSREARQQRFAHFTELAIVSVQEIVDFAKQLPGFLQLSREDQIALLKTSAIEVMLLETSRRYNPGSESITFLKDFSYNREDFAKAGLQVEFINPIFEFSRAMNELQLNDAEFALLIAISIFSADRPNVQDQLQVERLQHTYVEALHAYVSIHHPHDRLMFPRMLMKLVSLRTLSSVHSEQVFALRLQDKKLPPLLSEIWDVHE

In assay [9] the target is Oxysterols receptor LXR-beta (Homo sapiens) (UniProt P55055). The assay is described as follows: ATG_LXRb_TRANS: Attagene TRANS-FACTORIAL HepG2 Assay for human Liver X Receptor beta (LXRb) (AID 2282981; active = hit-call score of the fitted dose curve at least 0.9, where 1 is the maximum). The conditions noted are these: HepG2 Attagene TRANS GAL4-LXRb reporter, mRNA. The method in brief: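 In this TRANS format, exogenous chimeric NR-Gal4 protein activity, not endogenous factors, drives reporter expression in transfected human HepG2 cells. Exposure lasted 24 h; reporter mRNA was read by fluorescent capillary electrophoresis.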

The nature of assay [10]: ATG_M_32_TRANS: Attagene TRANS-FACTORIAL HepG2 Assay for M32 Transcription Factor (Internal Marker) (AID 2282984; active = hit-call score of the fitted dose curve at least 0.9, where 1 is the maximum;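 also: transcript level of a background control reporter unit measured by RT-PCR and capillary electrophoresis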). The conditions noted are these: HepG2 Attagene TRANS M32 internal marker reporter. A digest of the protocol:
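Human hepatoma HepG2, transient MRTU transfection, 24 h treatment. RNA → RT-PCR → fluorescent primer extension → HpaI digest (2 h, 37 C) → CE. Positive-direction fit vs DMSO.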

Assay [11] concerns the target Nuclear receptor subfamily 4 group A member 2 (Homo sapiens) (UniProt P43354). The assay is described as follows: ATG_NURR1_TRANS: Attagene TRANS-FACTORIAL HepG2 Assay for human Nuclear Receptor Related Protein 1 (NURR1) (AID 2282985; active = hit-call score of the fitted dose curve at least 0.9, where 1 is the maximum). The conditions noted are these: HepG2 Attagene TRANS reporter, mRNA readout. A digest of the protocol: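 After 24 h chemical dosing, total RNA from transiently transfected HepG2 cells was reverse-transcribed and reporter cDNA PCR-amplified, FAM-labelled and analysed by capillary electrophoresis. Activity fitted in positive direction, DMSO as negative control.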

The target in assay [12] is Transcriptional activator Myb (Homo sapiens) (UniProt P10242). Nature of the assay: ATG_Myb_CIS: Attagene CIS-FACTORIAL HepG2 Assay for human Myeloblastosis (Myb) Proto-Oncogene Transcription Factor (AID 2282986). The conditions noted are these: HepG2 Attagene CIS-FACTORIAL Myb reporter transcription; actives raise or lower the signal. A digest of the protocol: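 Multiplexed cis-reporter system in HepG2: transient transfection, 24 h treatment, mRNA readout by RT-PCR and capillary electrophoresis. Both increases and decreases are scored versus DMSO negative control.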
Transcriptional activator Myb (Homo sapiens), sequence (P10242 whole entry, looked up): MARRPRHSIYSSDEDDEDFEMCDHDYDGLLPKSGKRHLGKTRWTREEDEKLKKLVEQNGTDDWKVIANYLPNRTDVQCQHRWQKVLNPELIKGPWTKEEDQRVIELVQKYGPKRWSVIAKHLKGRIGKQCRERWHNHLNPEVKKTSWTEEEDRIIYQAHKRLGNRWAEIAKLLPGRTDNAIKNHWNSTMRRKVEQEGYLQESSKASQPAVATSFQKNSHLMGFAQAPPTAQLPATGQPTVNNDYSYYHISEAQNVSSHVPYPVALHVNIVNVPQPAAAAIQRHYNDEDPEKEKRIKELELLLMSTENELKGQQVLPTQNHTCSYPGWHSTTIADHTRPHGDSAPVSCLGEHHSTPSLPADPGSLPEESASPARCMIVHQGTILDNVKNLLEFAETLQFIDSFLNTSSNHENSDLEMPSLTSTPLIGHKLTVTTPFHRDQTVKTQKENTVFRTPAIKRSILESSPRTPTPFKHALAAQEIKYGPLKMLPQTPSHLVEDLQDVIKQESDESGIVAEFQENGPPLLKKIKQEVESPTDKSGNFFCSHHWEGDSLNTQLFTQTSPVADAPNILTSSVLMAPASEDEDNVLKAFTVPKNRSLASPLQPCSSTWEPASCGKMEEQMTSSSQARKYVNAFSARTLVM

Assay [13] concerns the target Nuclear respiratory factor 1 (Homo sapiens) (UniProt Q16656). The assay is described as follows: ATG_NRF1_CIS: Attagene CIS-FACTORIAL HepG2 Assay for human Nuclear Respiratory Factor 1 (NRF1) Orphan Gene (AID 2282987). The conditions noted are these: HepG2 NRF1 cis-element reporter, Attagene multiplex; actives raise or lower the signal. The method in brief: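 Endogenous factor activity was captured via cis-element-driven reporter transcripts in HepG2 cells. Following 24 h chemical treatment, transcripts were quantified by RT-PCR and capillary electrophoresis.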

The nature of assay [14]: ATG_NFI_CIS: Attagene CIS-FACTORIAL HepG2 Assay for human Nuclear Factor I (NFI) (AID 2282989). The note with it: HepG2 cis-regulatory reporter, NFI response element transcription; actives raise or lower the signal. The method in brief:
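HepG2 cells transiently transfected with cis-element-driven multiplexed reporter transcription units, dosed for 24 h. Reporter mRNA quantified by RT-PCR, fluorescent labelling, HpaI digestion and capillary electrophoresis; bidirectional fit versus DMSO baseline.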

The target of assay [15] is Steroid hormone receptor ERR1 (Homo sapiens) (UniProt P11474). Nature of the assay: ATG_ERRa_TRANS: Attagene TRANS-FACTORIAL HepG2 Assay for human Estrogen-Related Receptor alpha (ERRa) (AID 2282971; active = hit-call score of the fitted dose curve at least 0.9, where 1 is the maximum). The note with it: HepG2 Attagene TRANS reporter, ERRa transactivation. The method in brief:
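HepG2 cells were transiently transfected with multiple GAL4-UAS reporter units, then dosed with compound for 24 h. Total RNA was reverse-transcribed, reporter cDNA PCR-amplified and fluorescently labelled, and fragments resolved by capillary electrophoresis; induction was compared with DMSO.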

For assay [16], the target named is Estrogen-related receptor gamma (Homo sapiens) (UniProt P62508). The assay is described as follows: ATG_ERRg_TRANS: Attagene TRANS-FACTORIAL HepG2 Assay for human Estrogen-Related Receptor gamma (ERRg) (AID 2282977; active = hit-call score of the fitted dose curve at least 0.9, where 1 is the maximum;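 also: hits increase reporter signal over DMSO so potencies reflect activators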). The note with it: HepG2 Attagene TRANS reporter, ERRg transactivation. The method in brief: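 HepG2 cells transiently transfected with multiplexed GAL4-UAS reporter units driven by chimeric NR-Gal4 proteins; 24 h exposure. Reporter mRNA quantified by RT-PCR, fluorescent labelling, HpaI digestion and capillary electrophoresis; gain of signal vs DMSO.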

Assay [17] has as its target Bile acid receptor (Homo sapiens) (UniProt Q96RI1). The assay is described as follows: ATG_FXR_TRANS: Attagene TRANS-FACTORIAL HepG2 Assay for Farnesoid X Receptor (FXR) (AID 2282979; active = hit-call score of the fitted dose curve at least 0.9, where 1 is the maximum;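 also: hits raise reporter mRNA above DMSO so AC50 marks FXR activation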). The note with it: HepG2 Attagene TRANS FXR-GAL4 reporter transcription. A digest of the protocol:
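Chimeric FXR-GAL4 activity in transiently transfected human HepG2 liver cells is scored as induction of reporter mRNA after 24 h of dosing. Detection uses RT-PCR with fluorescent labelling and capillary electrophoresis, with DMSO serving as baseline.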

A short description of assay [18]: ATG_M_06_TRANS: Attagene TRANS-FACTORIAL HepG2 Assay for M06 Transcription Factor (Internal Marker) (AID 2282983; active = hit-call score of the fitted dose curve at least 0.9, where 1 is the maximum). The conditions noted are these: HepG2 Attagene TRANS M06 internal marker reporter. A digest of the protocol: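 Measured by capillary electrophoresis of fluorescently labelled RT-PCR products, this endpoint reflects reporter mRNA in HepG2 cells harbouring exogenous NR-GAL4 reporter constructs after 24 h exposure, with DMSO as baseline.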

The target of assay [19] is Hepatocyte nuclear factor 4-alpha (Homo sapiens) (UniProt P41235). The assay is described as follows: ATG_HNF4a_TRANS: Attagene TRANS-FACTORIAL HepG2 Assay for human Hepatocyte Nuclear Factor 4 alpha (HNF4a) (AID 2282982; active = hit-call score of the fitted dose curve at least 0.9, where 1 is the maximum). The note with it: HepG2 HNF4a transactivation reporter, mRNA readout. A digest of the protocol: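 Cells used were human HepG2, transiently carrying GAL4-UAS reporter units read out against exogenous NR-GAL4 chimeras. Reporter transcript levels after 24 h dosing were quantified by fluorescent RT-PCR and capillary electrophoresis.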
Hepatocyte nuclear factor 4-alpha (Homo sapiens), sequence (P41235 whole entry, looked up, the tested form may be a part): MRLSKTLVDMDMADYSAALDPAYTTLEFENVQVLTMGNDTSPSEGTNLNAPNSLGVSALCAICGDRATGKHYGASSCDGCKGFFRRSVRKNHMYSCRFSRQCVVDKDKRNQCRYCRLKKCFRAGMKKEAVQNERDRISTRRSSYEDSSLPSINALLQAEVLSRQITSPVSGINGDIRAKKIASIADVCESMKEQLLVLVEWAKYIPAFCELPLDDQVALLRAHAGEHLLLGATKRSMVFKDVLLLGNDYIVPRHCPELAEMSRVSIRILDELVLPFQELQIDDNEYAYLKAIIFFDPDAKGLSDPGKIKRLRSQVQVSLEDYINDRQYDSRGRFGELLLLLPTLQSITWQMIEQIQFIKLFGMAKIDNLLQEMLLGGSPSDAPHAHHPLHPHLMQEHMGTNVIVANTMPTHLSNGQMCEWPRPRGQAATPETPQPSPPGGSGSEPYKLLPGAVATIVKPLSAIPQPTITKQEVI

The text below walks through data of PubChem BioAssay (EPA / NIEHS).

Molecules are shown by their SMILES. Records with an inconclusive call do not appear. Active and inactive are the calls of the source. The calls were made as follows, unless noted: active = hit-call score of the fitted dose curve at least 0.9, where 1 is the maximum; inactive = score below 0.9.

Nuclear receptor subfamily 4 group A member 2 (Homo sapiens), sequence (P43354 whole entry, looked up): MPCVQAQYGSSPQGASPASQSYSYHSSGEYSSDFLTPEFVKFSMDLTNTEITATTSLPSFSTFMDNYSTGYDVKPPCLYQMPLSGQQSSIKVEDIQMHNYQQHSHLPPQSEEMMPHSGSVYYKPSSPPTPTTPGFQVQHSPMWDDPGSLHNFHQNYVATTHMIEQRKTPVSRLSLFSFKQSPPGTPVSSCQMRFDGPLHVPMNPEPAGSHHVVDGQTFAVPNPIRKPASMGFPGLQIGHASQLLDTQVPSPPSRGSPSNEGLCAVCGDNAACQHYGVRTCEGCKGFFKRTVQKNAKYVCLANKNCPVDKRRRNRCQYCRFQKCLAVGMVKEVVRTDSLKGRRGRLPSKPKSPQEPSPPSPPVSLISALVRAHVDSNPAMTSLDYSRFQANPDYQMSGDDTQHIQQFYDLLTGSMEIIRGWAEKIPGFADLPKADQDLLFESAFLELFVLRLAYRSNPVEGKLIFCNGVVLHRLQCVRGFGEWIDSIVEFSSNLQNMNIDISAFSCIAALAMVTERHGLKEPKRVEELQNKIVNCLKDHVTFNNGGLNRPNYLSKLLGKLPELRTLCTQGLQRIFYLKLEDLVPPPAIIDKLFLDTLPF
Nuclear respiratory factor 1 (Homo sapiens), sequence (Q16656 whole entry, looked up): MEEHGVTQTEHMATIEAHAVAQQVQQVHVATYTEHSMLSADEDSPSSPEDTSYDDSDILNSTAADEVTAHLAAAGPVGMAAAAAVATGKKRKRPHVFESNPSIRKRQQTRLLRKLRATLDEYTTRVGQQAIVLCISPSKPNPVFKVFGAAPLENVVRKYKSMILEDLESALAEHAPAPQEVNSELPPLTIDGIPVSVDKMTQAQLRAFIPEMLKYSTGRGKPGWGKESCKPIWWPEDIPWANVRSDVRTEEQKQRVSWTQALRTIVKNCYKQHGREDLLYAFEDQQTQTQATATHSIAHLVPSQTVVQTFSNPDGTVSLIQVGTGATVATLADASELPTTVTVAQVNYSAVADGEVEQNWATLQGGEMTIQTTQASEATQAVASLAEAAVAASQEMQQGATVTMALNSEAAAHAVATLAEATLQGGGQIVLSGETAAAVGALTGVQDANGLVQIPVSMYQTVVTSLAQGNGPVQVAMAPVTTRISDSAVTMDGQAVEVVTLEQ
Bile acid receptor (Homo sapiens), sequence (Q96RI1 whole entry, looked up, the tested form may be a part): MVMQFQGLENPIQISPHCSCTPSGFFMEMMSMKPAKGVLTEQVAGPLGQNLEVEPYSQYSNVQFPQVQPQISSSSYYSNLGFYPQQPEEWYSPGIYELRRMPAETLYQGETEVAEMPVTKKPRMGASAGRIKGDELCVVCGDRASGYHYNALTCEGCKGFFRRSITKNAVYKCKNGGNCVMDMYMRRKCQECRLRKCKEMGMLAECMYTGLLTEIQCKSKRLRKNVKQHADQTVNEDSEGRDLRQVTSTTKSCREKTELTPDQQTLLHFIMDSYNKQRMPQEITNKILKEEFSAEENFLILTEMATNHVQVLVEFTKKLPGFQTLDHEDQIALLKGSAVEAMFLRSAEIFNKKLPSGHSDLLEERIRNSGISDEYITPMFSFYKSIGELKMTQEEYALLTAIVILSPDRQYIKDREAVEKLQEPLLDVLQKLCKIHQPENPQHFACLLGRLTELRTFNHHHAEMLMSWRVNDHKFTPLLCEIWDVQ
Steroid hormone receptor ERR1 (Homo sapiens), sequence (P11474 whole entry, looked up, the tested form may be a part): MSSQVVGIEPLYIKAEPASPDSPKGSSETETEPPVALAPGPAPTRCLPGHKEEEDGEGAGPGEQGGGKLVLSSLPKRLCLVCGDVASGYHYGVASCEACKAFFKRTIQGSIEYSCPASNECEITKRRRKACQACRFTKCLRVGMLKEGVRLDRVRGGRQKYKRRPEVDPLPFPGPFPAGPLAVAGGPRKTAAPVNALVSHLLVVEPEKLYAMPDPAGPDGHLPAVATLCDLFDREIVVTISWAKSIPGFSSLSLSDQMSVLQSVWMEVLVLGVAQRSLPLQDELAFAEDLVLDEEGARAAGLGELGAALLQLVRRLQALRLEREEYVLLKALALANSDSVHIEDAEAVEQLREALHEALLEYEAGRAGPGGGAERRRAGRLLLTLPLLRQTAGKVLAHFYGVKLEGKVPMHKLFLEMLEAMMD
Glucocorticoid receptor (Homo sapiens), sequence (P04150 whole entry, looked up, the tested form may be a part): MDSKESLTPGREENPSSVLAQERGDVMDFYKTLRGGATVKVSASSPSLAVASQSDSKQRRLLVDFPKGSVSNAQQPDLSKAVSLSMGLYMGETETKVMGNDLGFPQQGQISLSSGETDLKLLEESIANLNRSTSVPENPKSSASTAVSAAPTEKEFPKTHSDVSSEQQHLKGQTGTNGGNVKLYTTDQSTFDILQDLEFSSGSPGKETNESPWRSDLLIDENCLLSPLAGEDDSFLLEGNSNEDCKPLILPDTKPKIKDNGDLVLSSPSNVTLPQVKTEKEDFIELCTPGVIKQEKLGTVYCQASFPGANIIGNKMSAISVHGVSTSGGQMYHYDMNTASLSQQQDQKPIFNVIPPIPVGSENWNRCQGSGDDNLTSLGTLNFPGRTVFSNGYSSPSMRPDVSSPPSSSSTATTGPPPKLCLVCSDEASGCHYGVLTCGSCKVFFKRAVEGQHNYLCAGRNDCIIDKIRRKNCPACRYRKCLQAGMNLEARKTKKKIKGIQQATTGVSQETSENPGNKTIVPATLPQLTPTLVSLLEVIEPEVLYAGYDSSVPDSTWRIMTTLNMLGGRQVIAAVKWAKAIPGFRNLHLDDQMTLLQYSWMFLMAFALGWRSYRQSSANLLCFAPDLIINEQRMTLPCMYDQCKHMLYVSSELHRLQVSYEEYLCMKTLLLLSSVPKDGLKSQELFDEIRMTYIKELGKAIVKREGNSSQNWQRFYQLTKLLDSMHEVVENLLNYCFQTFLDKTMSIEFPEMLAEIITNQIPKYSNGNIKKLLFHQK

Consider `CN(C)c1cccc(O)c1`, for which the result in [1], in assay [2], in assay [3], in assay [4], in [5] and in [6] was inactive. For the same molecule, the outcome in assay [7], in assay [8], in assay [9], in [10], in [11] and in assay [12] was inactive. The molecule was called inactive in [13] and in assay [14].

As to `CSCCC=O`, the outcome in assay [1], in assay [2], in assay [3], in assay [15], in [4] and in assay [6] was inactive. Besides, the call in assay [16], in [17], in [8], in assay [18], in assay [12] and in assay [13] was inactive.

For `COCCc1ccc(OCC(O)CNC(C)C)cc1` (stereo not drawn), the molecule was classed as inactive in [1], in assay [2], in assay [3], in [15], in assay [4] and in assay [5]. For the same molecule, the call in [7], in assay [12], in [13] and in assay [14] was inactive.

The term AC50 denotes the concentration at which the activity in the assay is half-maximal. With `CC1=C(Br)C(=O)C(Br)=C/C1=C(/c1ccccc1S(=O)(=O)O)c1cc(Br)c(O)c(Br)c1C`, the result in assay [1], in assay [2], in assay [4], in assay [5], in assay [6] and in assay [7] was inactive. Also, the result in assay [17], in [18], in assay [11], in [12], in [13] and in [14] was inactive. In assay [3], the AC50 is 40.8 µM (active).

`CCC1CCCCC1`: the call in [1], in assay [2], in [3], in assay [15], in assay [4] and in assay [5] was inactive. In addition, the molecule was classed as inactive in assay [8], in assay [12] and in [13].

For `C=C(C)C(=O)OCCOC1CC2CC1C1C=CCC21` (stereo not drawn), the outcome in assay [1], in assay [2], in assay [3], in [15], in [4] and in assay [6] was inactive. For the same molecule, the result in assay [8], in assay [19], in assay [18], in assay [10], in [11] and in assay [12] was inactive. Also, the call in [13] and in assay [14] was inactive.

As for `CC1CC(O)CC(C)(C)C1` (stereo not drawn), the molecule was called inactive in assay [1], in assay [2], in [3], in assay [15], in assay [4] and in assay [5]. Also, the molecule was classed as inactive in [13] and in assay [14].

Regarding `CCCCCCOC(=O)CCC`, the molecule was called inactive in assay [1], in assay [2], in [3], in assay [4], in assay [5] and in [8]. For the same molecule, the molecule was called inactive in assay [18], in assay [13] and in assay [14].

Take `C=Cc1ccc(C)cc1`: the molecule was called inactive in assay [1], in assay [2], in assay [3], in [4], in [5] and in assay [7]. The molecule was called inactive in [9], in [12], in assay [13] and in assay [14].

`CCOC(=O)[C@@H](C)Oc1ccc(Oc2nc3ccc(Cl)cc3o2)cc1`: the result in assay [1], in assay [2], in assay [3], in [4], in assay [5] and in assay [16] was inactive. The call in [7], in [17], in assay [8], in assay [18], in assay [10] and in assay [11] was inactive. Moreover, the outcome in assay [12], in [13] and in [14] was inactive.

For `CCCCCCCCCCCCS(=O)(=O)Cl`, the result in [1], in assay [2], in [3], in [4], in [5] and in [7] was inactive. The molecule was classed as inactive in assay [17], in assay [19], in assay [10], in assay [12], in assay [13] and in assay [14].

Consider `CC(C)NCC(O)COc1ccc(CC(N)=O)cc1` (stereo not drawn), for which the molecule was called inactive in assay [1], in [2], in [3], in [4], in assay [5] and in assay [6]. The call in assay [19], in assay [18], in assay [10], in assay [12], in assay [13] and in assay [14] was inactive.
